Measured values: PubChem BioAssay (Tox21)
“And” between values parts separate entries of the source, which are not always exact repeats. Identical values can stand only once. Records with an inconclusive call do not appear. Entries that show only a call come without a potency. A structure can be active in one record and inactive in another. The source made the active and inactive calls. Unless noted, the call rests on the fitted dose curve; in most records, active means well fitted curve in the direction sought with a large enough effect in the repeat runs; inconclusive means weak or mixed curves; inactive means no such curve, though single readings can be large; an effect the other way counts as inactive or inconclusive.

How the values were obtained:
[1] = A CellTox Green Cytotoxicity Assay to monitor cytotoxicity in HEK293 cells - 32 hour (AID 1224881); further: nearly all actives have a fitted effect of over 40% in size; further: potency means the concentration at half of the fitted maximal effect
Outline: (§1)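 Homogeneous no-lysis format: HEK293 cell suspension mixed with CellTox Green reagent, seeded, incubated 5 h at 37 C/5% CO2, then dosed by pintool with compound in DMSO.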

[2] = A CellTox Green Cytotoxicity Assay to monitor cytotoxicity in HepG2 cells - 0 hour (AID 1224882); further: nearly all actives have a fitted effect of over 35% in size; further: potency means the concentration at half of the fitted maximal effect
Outline: (§2)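 Fluorescent DNA-binding dye, 600 HepG2 cells/well, 5 h preincubation then compound in DMSO; same plates read at 0–40 h, 37 C.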

[3] = A CellTox Green Cytotoxicity Assay to monitor cytotoxicity in HepG2 cells - 32 hour (AID 1224883); further: nearly all actives have a fitted effect of over 50% in size; further: potency means the concentration at half of the fitted maximal effect
Outline: as §2

[4] = A CellTox Green Cytotoxicity Assay to monitor cytotoxicity in HEK293 cells - 8 hour (AID 1224884); further: nearly all actives have a fitted effect of over 35% in size; further: potency means the concentration at half of the fitted maximal effect
Outline: as §1

[5] = qHTS RealTime-Glo MT Cell Viability Assay in HepG2 cells - 16 hour (AID 1224885); further: nearly all actives have a fitted effect of over 50% in size
Outline: (§3)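 HepG2 suspension premixed with RealTime-Glo reagents is plated at 600 cells per well and left 5 h at 37 C/5% CO2. Compounds in DMSO then go in, and bioluminescence reflecting viable cell number is recorded over 40 h.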

[6] = qHTS RealTime-Glo MT Cell Viability Assay in HEK293 cells - 8 hour (AID 1224887); further: nearly all actives have a fitted effect of over 50% in size; further: potency means the concentration at half of the fitted maximal effect
Outline: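 Measured as luminescence from the same continuously cultured HEK293 wells at successive time points (0, 8, 16, 24, 32, 40 h) after compound addition. Reagent present from seeding; dosing at 5 h; incubation 37 C.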

[7] = A CellTox Green Cytotoxicity Assay to monitor cytotoxicity in HEK293 cells - 16 hour (AID 1224888); further: nearly all actives have a fitted effect of over 35% in size
Outline: as §1

[8] = qHTS RealTime-Glo MT Cell Viability Assay in HepG2 cells - 0 hour (AID 1224889); further: nearly all actives have a fitted effect of over 50% in size
Outline: as §3

[9] = A CellTox Green Cytotoxicity Assay to monitor cytotoxicity in HepG2 cells - 8 hour (AID 1224890); further: nearly all actives have a fitted effect of over 45% in size; further: potency means the concentration at half of the fitted maximal effect
Outline: as §2

[10] = qHTS assay to identify small molecule antagonists of the estrogen receptor alpha (ER-alpha) signaling pathway using the BG1 cell line in the presence of 0.1 nM 17-beta-estradiol - cell viability counter screen (AID 1259241); further: nearly all actives have a fitted effect of over 40% in size; further: potency means the concentration at half of the fitted maximal effect
Outline: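 Live-cell protease activity (CellTiter-Fluor fluorescence, 30 min) was read in the same wells after VM7Luc4E2 cells had been exposed to compounds with 0.1 nM 17beta-estradiol for 22 hr at 37C.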

[11] = qHTS assay to identify small molecule antagonists of the androgen receptor (AR) signaling pathway using the MDA cell line in the presence of 0.5 nM R1881 - cell viability counter screen (AID 1259242); further: nearly all actives have a fitted effect of over 45% in size
Outline: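 Human breast carcinoma MDA-kb2 cells, cultured without CO2, receive compounds alongside 0.5 nM (final) R1881 agonist. After 16 hr at 37C, viability is taken as live-cell protease signal.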

[12] = qHTS assay to identify small molecule HDAC inhibitors (AID 1259364); further: potency means the concentration at half of the fitted maximal effect;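 further: wild-type HCT-116 cells with endogenous class I/II HDAC activity; nearly all actives have a fitted effect of over 45% in size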
Outline: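 After a 2 hr compound incubation (37C, 5% CO2), HCT-116 cells seeded at 1,500/well the day before received HDAC-Glo reagent; signal read as luminescence after 30 min at room temperature.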

[13] = qHTS assay to identify small molecule HDAC inhibitors - cell viability counter screen (AID 1259365)
Outline: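 HCT-116 (wild type), 1,500 cells/well, overnight 37C/5% CO2; compound in DMSO 2hr; CellTiter-Glo 30min RT; luminescence read.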

[14] = qHTS assay to identify small molecule agonists of the sonic hedgehog signaling (Shh) pathway - cell viability counter screen (AID 1259366); further: nearly all actives have a fitted effect of over 50% in size; further: potency means the concentration at half of the fitted maximal effect
Outline: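 CellTiter-Fluor fluorescence read-out, 1 hr at 37C, added after 23hr compound exposure. Cells: 3T3 Gli1-Luc, an NIH/3T3 clone with stably integrated Gli1-Luc reporter, plated 4hr before compound.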

[15] = qHTS assay to identify small molecule antagonists of the sonic hedgehog signaling (Shh) pathway - cell viability counter screen (AID 1259367); further: nearly all actives have a fitted effect of over 55% in size; further: potency means the concentration at half of the fitted maximal effect
Outline: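 Tox21 library chemicals were tested on a Gli1-Luc NIH/3T3 clone (2,000 cells/well) stimulated by conditioned medium; viability was quantified as fluorescence from CellTiter-Fluor reagent added at 23 hr.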

[16] = qHTS assay to identify small molecule agonists of the sonic hedgehog signaling (Shh) pathway (AID 1259368; calls by dose curve;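 further: NIH/3T3-derived 3T3Gli1-Luc cells carrying a stable Gli1-driven firefly luciferase reporter; series mostly up to about 92 µM; nearly all actives have a fitted effect of over 15% in size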)
Outline: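 Stable NIH/3T3 Gli1-Luc reporter clone; 24 hr cpd exposure after a 4 hr settling period; luminescence endpoint.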

[17] = qHTS assay to identify small molecule phospholipidosis (PLD) inducers (AID 1259344; active means well fitted curve in the direction sought with a large enough effect; an effect the other way counts as inactive or inconclusive)
Outline: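 Image-based: LipidTOX Red pit count/intensity per well and per cell; HepG2, 24 h compound at 37 C, PFA fixation, Hoechst counterstain.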

[18] = target: Estrogen receptor (Homo sapiens) (UniProt P03372); assay: qHTS assay to identify small molecule antagonists of the estrogen receptor alpha (ER-alpha) signaling pathway using the BG1 cell line in the presence of 0.1 nM 17-beta-estradiol (AID 1259244); further: nearly all actives have a fitted effect of over 50% in size; further: potency means the concentration at half of the fitted maximal effect
Estrogen receptor (Homo sapiens), sequence (P03372 whole entry, looked up): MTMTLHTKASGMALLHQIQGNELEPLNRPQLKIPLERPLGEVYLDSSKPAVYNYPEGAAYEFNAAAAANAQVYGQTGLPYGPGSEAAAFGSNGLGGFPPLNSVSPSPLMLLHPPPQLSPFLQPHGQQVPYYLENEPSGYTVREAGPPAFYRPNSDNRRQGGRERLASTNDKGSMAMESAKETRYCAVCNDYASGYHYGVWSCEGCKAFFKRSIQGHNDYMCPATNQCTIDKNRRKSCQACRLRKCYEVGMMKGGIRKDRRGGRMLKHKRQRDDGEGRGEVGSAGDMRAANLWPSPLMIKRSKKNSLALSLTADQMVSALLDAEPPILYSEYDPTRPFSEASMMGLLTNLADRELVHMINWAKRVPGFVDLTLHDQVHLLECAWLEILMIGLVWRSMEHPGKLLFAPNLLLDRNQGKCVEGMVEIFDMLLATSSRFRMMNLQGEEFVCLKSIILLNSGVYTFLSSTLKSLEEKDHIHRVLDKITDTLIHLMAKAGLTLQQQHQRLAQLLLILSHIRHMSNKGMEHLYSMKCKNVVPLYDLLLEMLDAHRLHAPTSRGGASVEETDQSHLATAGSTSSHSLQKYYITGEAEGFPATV
Outline: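 Seeding of stripped-serum-adapted VM7Luc4E2 cells, 24 h attachment, compound transfer, then 0.1 nM final 17beta-estradiol; after 22 h incubation, ONE-Glo reagent and luminescence reading.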

[19] = qHTS RealTime-Glo MT Cell Viability Assay in HEK293 cells - 24 hour (AID 1224886)
Outline: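 Reads taken at 0, 8, 16, 24, 32 and 40 h from the same wells. HEK293 cells (600/well) carried RealTime-Glo reagents from seeding, with compound added after a 5 h settle at 37 C.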

SMILES	Potency [1]	Potency [2]	Potency [3]	Potency [4]	Potency [5]	Potency [6]	Potency [7]	Potency [8]	Potency [9]	Potency [10]	Potency [11]	Potency [12]	outcome [13]	Potency [14]	Potency [15]	Potency [16]	Potency [17]	Potency [18]	Potency [19]
O=C(c1ccccc1)c1ccccc1O	inactive	inactive	inactive	inactive	inactive	inactive	inactive	inactive	inactive	inactive	inactive	inactive	inactive	inactive	inactive	inactive			
Cc1c(OCC(F)(F)F)ccnc1CS(=O)c1nc2ccccc2[nH]1 (centres undefined)	inactive	inactive	inactive	inactive	inactive	21.9 µM (active) and 23.9 µM (active)	inactive	inactive	inactive	inactive	inactive	inactive	inactive	inactive	inactive	inactive	inactive		
c1ccc(Nc2ccccc2)cc1	21.9 µM (active) and inactive	inactive	38.9 µM (active) and inactive	inactive	inactive	inactive	inactive		inactive	inactive	inactive	inactive	inactive	inactive	inactive	inactive			
Nc1ccc(Nc2ccccc2)cc1	inactive	inactive	inactive	inactive	inactive	21.6 µM (active) and 21.9 µM (active)	inactive		inactive	inactive	inactive	inactive	inactive	61.1 µM (active)	48.6 µM (active)	inactive		inactive	
CC1=CC2C3CC(C=C3C)C2C1 (centres undefined)	inactive and 38.9 µM (active)	inactive and 27.5 µM (active)	inactive and 24.5 µM (active)	inactive and 43.6 µM (active)	inactive	inactive		inactive	inactive and 38.9 µM (active)	inactive	inactive	inactive	inactive	inactive	inactive	inactive		inactive	
CCCCC(CC)COP(=O)(OCC(CC)CCCC)OCC(CC)CCCC (centres undefined)	inactive	inactive	inactive	inactive	inactive	inactive	inactive	inactive	inactive	inactive	inactive	inactive	inactive	inactive	inactive	inactive			
O=Cc1ccccc1O	inactive	inactive	inactive	inactive	inactive	inactive	inactive		inactive	inactive	inactive	inactive	inactive	inactive	inactive	inactive		inactive	
O=CCc1ccccc1	inactive	inactive	inactive	inactive	inactive	inactive	inactive	inactive	inactive	inactive	inactive	inactive	inactive	inactive	inactive	inactive			
S=C(NC1CCCCC1)NC1CCCCC1	inactive	inactive	inactive	inactive	inactive		inactive	inactive	inactive	inactive	inactive	inactive	inactive	inactive	inactive and 30.6 µM (active)			53.4 µM (active) and 48.6 µM (active)	
C=C(C)C1CC=C(C)CC1 (centres undefined)	inactive	inactive	inactive	inactive	inactive	inactive	inactive		inactive	inactive	inactive	inactive	inactive	inactive	inactive	inactive	inactive	inactive	
C[Si](C)(C)O[Si](C)(C)C	inactive	inactive	inactive	inactive	inactive	inactive	inactive	inactive	inactive	inactive	inactive	inactive	inactive	inactive	inactive	inactive	inactive		
c1ccc2c(c1)Oc1ccccc1S2	49.8 µM (active) and inactive	inactive	inactive	inactive	inactive	inactive	inactive		inactive	inactive	inactive	inactive	inactive	inactive	inactive	inactive		inactive	
CC(=O)O[C@]1(C(C)=O)CC[C@H]2[C@@H]3C=C(Cl)C4=CC(=O)[C@@H]5C[C@@H]5[C@]4(C)[C@H]3CC[C@@]21C	inactive	inactive	inactive	inactive		inactive	inactive	inactive	inactive	inactive	inactive	inactive	inactive	inactive	inactive	inactive			21.9 µM (active)
Cc1c(C(N)=O)cc([N+](=O)[O-])cc1[N+](=O)[O-]	inactive	inactive	inactive	inactive	inactive	inactive	inactive		inactive	inactive	inactive	inactive	inactive	inactive	inactive	inactive	inactive	inactive	
Nc1ccc(S(=O)(=O)Nc2cnc3ccccc3n2)cc1	inactive	inactive	inactive	inactive	inactive	inactive	inactive	inactive	inactive	inactive	inactive	inactive	inactive	inactive	inactive	inactive	inactive		
C#C[C@]1(O)CC[C@H]2[C@@H]3CCc4cc(OC)ccc4[C@H]3CC[C@@]21C		inactive	23.9 µM (active)	inactive	inactive		inactive	inactive	inactive	inactive	inactive	inactive	inactive	inactive	inactive	inactive	inactive	inactive	34.7 µM (active) and 19 µM (active)
CCCCC/C=C/C=C/C=O	54.5 µM (active)	inactive	54.5 µM (active) and 54.9 µM (active)	inactive	inactive	inactive	inactive	inactive	inactive	inactive	inactive	inactive	inactive	inactive	inactive	inactive			
OC[C@H]1O[C@@H]2O[C@H]3[C@H](O)[C@@H](O)[C@@H](O[C@H]4[C@H](O)[C@@H](O)[C@@H](O[C@H]5[C@H](O)[C@@H](O)[C@@H](O[C@H]6[C@H](O)[C@@H](O)[C@@H](O[C@H]7[C@H](O)[C@@H](O)[C@@H](O[C@H]8[C@H](O)[C@@H](O)[C@@H](O[C@H]1[C@H](O)[C@H]2O)O[C@@H]8CO)O[C@@H]7CO)O[C@@H]6CO)O[C@@H]5CO)O[C@@H]4CO)O[C@@H]3CO	inactive	inactive	inactive	inactive	inactive	inactive	inactive	inactive	inactive	inactive	inactive	inactive	inactive	inactive	inactive	inactive	inactive		
COc1cccc2c1C(=O)c1c(O)c3c(c(O)c1C2=O)C[C@@](O)(C(=O)CO)C[C@@H]3O[C@H]1C[C@H](N)[C@H](O)[C@H](C)O1	inactive	inactive	inactive and 21.3 µM (active)		inactive	inactive	inactive	inactive	inactive	11.9 µM (active)		inactive and 11.9 µM (active)	inactive	967 nM (active) and 9.44 µM (active)	967 nM (active) and 6.68 µM (active)	inactive	inactive	inactive	
